According to PubChem BioAssay (NCI):
About 83,000 compounds went through this panel and 20% of them were active in at least one assay; those are over-represented in the sample as a whole.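 Cells were grown in 96-well plates and exposed to the test compound at a single concentration for 48 hours; results are reported as percent growth, with values below 10 considered active.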 Active and inactive are the calls of the source.

Key:
Assay in all cases: NCI-60 one-dose screen, 48 h (100 = growth as untreated, 0 = no growth, -100 = all killed)
Settings in all cases: 10 µM unless noted
RPMI-8226 leukemia = test system: RPMI-8226 leukemia
OVCAR-8 ovarian = test system: OVCAR-8 ovarian
OVCAR-5 ovarian = test system: OVCAR-5 ovarian
OVCAR-4 ovarian = test system: OVCAR-4 ovarian
SK-OV-3 ovarian = test system: SK-OV-3 ovarian
IGROV1 ovarian = test system: IGROV1 ovarian
OVCAR-3 ovarian = test system: OVCAR-3 ovarian
HS 578T breast = test system: HS 578T breast
NCI/ADR-RES ovarian = test system: NCI/ADR-RES ovarian
T-47D breast = test system: T-47D breast

Measured: growth

CCCCC(O)(c1ccc(Cl)cc1)C(CN1CCOCC1)c1ccc(Cl)cc1 (stereo not given)
active: OVCAR-3 ovarian 3.29%
inactive: RPMI-8226 leukemia 18.5% | OVCAR-8 ovarian 22.3% | OVCAR-5 ovarian 83.1% | OVCAR-4 ovarian 32% | SK-OV-3 ovarian 81.1% | IGROV1 ovarian 40% | HS 578T breast 40% | NCI/ADR-RES ovarian 29.9% | T-47D breast 32%

O=C(Nc1ccc(N2CCNCC2)cc1)c1[nH]ncc1Nc1cc(Oc2ccccc2)ncn1
inactive: OVCAR-8 ovarian 26.9% | OVCAR-4 ovarian 43.3% | SK-OV-3 ovarian 19.4% | IGROV1 ovarian 19.7% | HS 578T breast 32.4% | NCI/ADR-RES ovarian 77.5% | T-47D breast 40%
active: RPMI-8226 leukemia -52.9% | OVCAR-5 ovarian -26.4% | OVCAR-3 ovarian 6.24%

O=C1OC(c2ccccc2)(c2ccccc2)c2ccsc21
inactive: RPMI-8226 leukemia 89.1% | OVCAR-8 ovarian 101% | OVCAR-5 ovarian 95.7% | OVCAR-4 ovarian 107% | SK-OV-3 ovarian 102% | IGROV1 ovarian 107% | OVCAR-3 ovarian 100% | HS 578T breast 103% | NCI/ADR-RES ovarian 115% | T-47D breast 104%

O=C1c2ccc3c4c(ccc(c24)C(=O)N1CCCCO)C(=O)N(CCCCO)C3=O
inactive: RPMI-8226 leukemia 16.8% | OVCAR-8 ovarian 75.4% | OVCAR-5 ovarian 106% | OVCAR-4 ovarian 42.4% | SK-OV-3 ovarian 85.1% | IGROV1 ovarian 86.2% | OVCAR-3 ovarian 32.9% | HS 578T breast 78.2% | NCI/ADR-RES ovarian 82.2% | T-47D breast 87.3%

CCc1ccc(CNCC(O)c2ccccc2)cc1 (stereo not given)
inactive: RPMI-8226 leukemia 34.3% | OVCAR-8 ovarian 72.2% | OVCAR-5 ovarian 76.1% | OVCAR-4 ovarian 55.3% | SK-OV-3 ovarian 90.6% | IGROV1 ovarian 41.1% | OVCAR-3 ovarian 71.4% | HS 578T breast 93.3% | NCI/ADR-RES ovarian 65.7% | T-47D breast 72%

Nc1ccn(C2O[C@H](CO)[C@@H](O)[C@H]2O)c(=O)n1 (stereo not given in full)
inactive: RPMI-8226 leukemia 49.8% | OVCAR-8 ovarian 58.5% | OVCAR-5 ovarian 104% | OVCAR-4 ovarian 72.3% | SK-OV-3 ovarian 90.2% | IGROV1 ovarian 82.9% | OVCAR-3 ovarian 88.7% | HS 578T breast 106% | NCI/ADR-RES ovarian 70.1% | T-47D breast 99.2%

Cc1nc2ccccc2c(/C=C/c2ccc(F)cc2)c1C(N)=O
inactive: RPMI-8226 leukemia 96.1% | OVCAR-8 ovarian 104% | OVCAR-5 ovarian 105% | OVCAR-4 ovarian 95.5% | SK-OV-3 ovarian 105% | IGROV1 ovarian 97.4% | OVCAR-3 ovarian 107% | HS 578T breast 106% | NCI/ADR-RES ovarian 111% | T-47D breast 90.8%

COC(=O)C1=Nc2ccc(F)cc2/C1=C/c1sc(=S)[nH]c1O
inactive: OVCAR-8 ovarian 13.3% | OVCAR-5 ovarian 43.6% | OVCAR-4 ovarian 58.2% | SK-OV-3 ovarian 28.5% | IGROV1 ovarian 14.4% | HS 578T breast 23.1% | T-47D breast 61.2%
active: RPMI-8226 leukemia -9.01% | OVCAR-3 ovarian -1.67% | NCI/ADR-RES ovarian 7.28%

O=C1NC(=O)C(=Cc2cn(Cc3cn(Cc4ccc(Cl)cc4Cl)nn3)c3ccccc23)C(=O)N1
inactive: RPMI-8226 leukemia 83% | OVCAR-8 ovarian 83% | OVCAR-5 ovarian 50.8% | OVCAR-4 ovarian 82.4% | SK-OV-3 ovarian 69% | IGROV1 ovarian 85.7% | OVCAR-3 ovarian 92.4% | HS 578T breast 87.5% | NCI/ADR-RES ovarian 96.9% | T-47D breast 64.7%

Nc1ccc(-c2nc3cc(Oc4ccc(Oc5ccc6[nH]c(-c7ccc(N)cc7)nc6c5)cc4)ccc3[nH]2)cc1
inactive: RPMI-8226 leukemia 101% | OVCAR-8 ovarian 91.3% | OVCAR-5 ovarian 113% | OVCAR-4 ovarian 114% | SK-OV-3 ovarian 98.7% | IGROV1 ovarian 120% | OVCAR-3 ovarian 122% | HS 578T breast 108% | NCI/ADR-RES ovarian 103% | T-47D breast 77.3%

CCOC(=O)c1sc(-c2ccc(OS(=O)(=O)c3ccccc3[N+](=O)[O-])c(C=O)c2)nc1C
active: IGROV1 ovarian 3.88%
inactive: RPMI-8226 leukemia 37.2% | OVCAR-8 ovarian 56.5% | OVCAR-5 ovarian 73.6% | OVCAR-4 ovarian 33% | SK-OV-3 ovarian 117% | OVCAR-3 ovarian 23.5% | HS 578T breast 96.3% | NCI/ADR-RES ovarian 61.6% | T-47D breast 28.4%

CN(CCc1ccccc1)C(=S)N(C(=O)c1ccc([N+](=O)[O-])cc1)c1ccc(Cl)cc1
active: RPMI-8226 leukemia -15.8%
inactive: OVCAR-8 ovarian 99.3% | OVCAR-5 ovarian 100% | OVCAR-4 ovarian 86.3% | SK-OV-3 ovarian 102% | IGROV1 ovarian 105% | OVCAR-3 ovarian 83.5% | HS 578T breast 95.2% | NCI/ADR-RES ovarian 98.4% | T-47D breast 68%

COc1cc(/C=C/C(=O)N2c3ccccc3CC2C)c(OC)c2c1OCO2 (stereo not given)
inactive: RPMI-8226 leukemia 88.6% | OVCAR-8 ovarian 96.9% | OVCAR-5 ovarian 87.1% | OVCAR-4 ovarian 96.6% | SK-OV-3 ovarian 122% | IGROV1 ovarian 105% | OVCAR-3 ovarian 103% | HS 578T breast 96.2% | NCI/ADR-RES ovarian 81.5% | T-47D breast 77.2%

COc1cc([C@@H]2NC(=O)NC(C)=C2C(=O)Nc2nc(-c3ccc(Cl)cc3)cs2)ccc1O
inactive: RPMI-8226 leukemia 111% | OVCAR-8 ovarian 102% | OVCAR-5 ovarian 100% | OVCAR-4 ovarian 90.5% | SK-OV-3 ovarian 87.8% | IGROV1 ovarian 96.6% | OVCAR-3 ovarian 111% | HS 578T breast 101% | NCI/ADR-RES ovarian 97.2% | T-47D breast 77.1%

COc1cc(C2C(C#N)=C(N)OC3=C2C(=O)c2ccccc2C3=O)cc(OC)c1O (stereo not given)
active: OVCAR-3 ovarian 1.44% | HS 578T breast 6.8%
inactive: RPMI-8226 leukemia 17.1% | OVCAR-8 ovarian 33.7% | OVCAR-5 ovarian 65.5% | OVCAR-4 ovarian 81.9% | SK-OV-3 ovarian 48.2% | IGROV1 ovarian 62.1% | NCI/ADR-RES ovarian 66.5% | T-47D breast 88.4%

CCn1c(Cc2ccccc2Nc2c(Cl)cccc2Cl)nnc1SCC(=O)NN1C(=O)/C(=C/c2cccc(OC)c2OC)SC1=S
inactive: RPMI-8226 leukemia 94.3% | OVCAR-8 ovarian 99% | OVCAR-5 ovarian 99.2% | OVCAR-4 ovarian 94.2% | SK-OV-3 ovarian 107% | IGROV1 ovarian 99% | OVCAR-3 ovarian 108% | HS 578T breast 94.7% | NCI/ADR-RES ovarian 104% | T-47D breast 86%

COc1cc(C2C(C#N)=C(N)OC3=C2C(=O)c2ccccc2C3=O)cc(OC)c1OC (stereo not given)
active: OVCAR-3 ovarian 3.34% | HS 578T breast 8.28%
inactive: RPMI-8226 leukemia 18.5% | OVCAR-8 ovarian 17.4% | OVCAR-5 ovarian 44% | OVCAR-4 ovarian 74.1% | SK-OV-3 ovarian 29.9% | IGROV1 ovarian 47.7% | NCI/ADR-RES ovarian 70.5% | T-47D breast 67.3%

CCCCNc1nc(NC(C)(C)C)nc(NC(C)(C)C)n1
inactive: RPMI-8226 leukemia 17.7% | OVCAR-8 ovarian 59.5% | OVCAR-5 ovarian 62% | OVCAR-4 ovarian 55.2% | SK-OV-3 ovarian 81.9% | IGROV1 ovarian 51.3% | OVCAR-3 ovarian 54.2% | HS 578T breast 67.7% | NCI/ADR-RES ovarian 53.3% | T-47D breast 45.3%

O=C(c1ccccc1)N(CCc1ccc(Cl)cc1)C(=S)N(C(=O)c1ccccc1)c1ccccc1
active: RPMI-8226 leukemia -27%
inactive: OVCAR-8 ovarian 106% | OVCAR-5 ovarian 106% | OVCAR-4 ovarian 96.6% | SK-OV-3 ovarian 120% | IGROV1 ovarian 116% | OVCAR-3 ovarian 104% | HS 578T breast 108% | NCI/ADR-RES ovarian 109% | T-47D breast 61.7%

COc1ccc(OC)c(NC(=O)/C(C#N)=C/c2ccco2)c1
inactive: RPMI-8226 leukemia 93.7% | OVCAR-8 ovarian 102% | OVCAR-5 ovarian 115% | OVCAR-4 ovarian 77% | SK-OV-3 ovarian 88.2% | IGROV1 ovarian 92.7% | OVCAR-3 ovarian 110% | HS 578T breast 108% | NCI/ADR-RES ovarian 103% | T-47D breast 57.5%

CC(=O)n1cc(-c2c[nH]c3ccccc23)c(-c2ccc(Cl)cc2)n1
inactive: RPMI-8226 leukemia 86.5% | OVCAR-8 ovarian 96.8% | OVCAR-5 ovarian 94.2% | OVCAR-4 ovarian 62% | SK-OV-3 ovarian 95.9% | IGROV1 ovarian 74.9% | OVCAR-3 ovarian 90% | HS 578T breast 94% | NCI/ADR-RES ovarian 86.4% | T-47D breast 72.7%

CC1=C(C(=O)OCC2CCN(C(=O)OC(C)(C)C)CC2)[C@H](c2cccc(Br)c2)C2=C(CC(C)(C)CC2=O)N1
inactive: RPMI-8226 leukemia 18.6% | OVCAR-8 ovarian 21.7% | OVCAR-5 ovarian 64.8% | OVCAR-4 ovarian 40% | SK-OV-3 ovarian 56% | IGROV1 ovarian 35.9% | OVCAR-3 ovarian 30.9% | HS 578T breast 53.5% | NCI/ADR-RES ovarian 25.3% | T-47D breast 22%

Cc1ccc(NCCNCC(O)CO)c2c(=O)c3ccccc3sc12 (stereo not given)
inactive: RPMI-8226 leukemia 34.6% | OVCAR-8 ovarian 14.2% | OVCAR-5 ovarian 46.8% | OVCAR-4 ovarian 34.7% | SK-OV-3 ovarian 31.8% | IGROV1 ovarian 24.3% | OVCAR-3 ovarian 29.9% | HS 578T breast 33.1% | NCI/ADR-RES ovarian 26.8% | T-47D breast 53.8%

COc1ccc(S(=O)(=O)N(Cc2ccc3c(n2)C=CC(C)(C)O3)C2CCC2)cc1OC
inactive: OVCAR-5 ovarian 27.2% | HS 578T breast 12.8%
active: RPMI-8226 leukemia -47.2% | OVCAR-8 ovarian 2.69% | OVCAR-4 ovarian -13.8% | SK-OV-3 ovarian -3.43% | IGROV1 ovarian -23.9% | OVCAR-3 ovarian -26.6% | NCI/ADR-RES ovarian 6.95% | T-47D breast 0.329%

CCOc1ccc2c(c1)CN(Cc1ccc(Cl)cc1)CO2
active: OVCAR-4 ovarian -27.4% | HS 578T breast -7.66%
inactive: RPMI-8226 leukemia 43.3% | OVCAR-8 ovarian 34.1% | OVCAR-5 ovarian 90.9% | SK-OV-3 ovarian 13.5% | IGROV1 ovarian 71% | OVCAR-3 ovarian 22.2% | NCI/ADR-RES ovarian 43.7% | T-47D breast 52.4%

Cn1c(=O)n(C)c2cc(CNCCNc3ccnc4cc(Cl)ccc34)ccc21
inactive: RPMI-8226 leukemia 34.1% | OVCAR-8 ovarian 66.6% | OVCAR-5 ovarian 76.7% | OVCAR-4 ovarian 81.5% | SK-OV-3 ovarian 86.2% | IGROV1 ovarian 98.8% | OVCAR-3 ovarian 89.3% | HS 578T breast 77.6% | NCI/ADR-RES ovarian 80.3% | T-47D breast 82.4%

OC(CNC1CCCCC1)Cn1c2ccc(I)cc2c2cc(I)ccc21 (stereo not given)
inactive: RPMI-8226 leukemia 52.2% | OVCAR-8 ovarian 70.9% | OVCAR-5 ovarian 82.9% | OVCAR-4 ovarian 77% | SK-OV-3 ovarian 91.6% | IGROV1 ovarian 70.8% | OVCAR-3 ovarian 65.7% | HS 578T breast 79.6% | NCI/ADR-RES ovarian 62.8% | T-47D breast 81.3%
